Source: PubChem BioAssay
An excerpt weighted towards active compounds, which were near 3.9% of everything screened.
C8 TRAIL sens = sensitizes caspase-8 expressing cells to TRAIL; NB7+C8 cells + TRAIL, ATPlite viability luminescence; inhibition (viability loss, TRAIL sensitization), % at 10 µM; hit rate 1% among 360,000; AID 624354;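 active means compounds causing at least 50% loss of cell viability in the single-dose screen, relative to plate controls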
HSP90 refold inh = HSP90 refolding inhibition in rabbit reticulocyte lysate; inhibition, % at 5.6 µM; luciferase refolding luminescence, 3 h; hit rate 0.91% among 290,000;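 active means inhibition above the screen-wide mean plus 3 SD, computed separately per campaign, cut at about 16% in these data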;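 further: 0% = DMSO wells and 100% = 60 µM geldanamycin wells; inhibitors lower the luminescence because luciferase stays unfolded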
TWEAK-Fn14 inh = blocks TWEAK-Fn14 interaction in a reporter cell assay; hit rate 2% among 360,000; AID 1159606; TWEAK-stimulated Fn14 reporter cells, luciferase luminescence, 8 h; inhibition, % at 10 µM; in the data active means inhibition above about 50%
HIF-2a inh = inhibitors of HIF-2a; 786-0 RCC cells HIF-2a reporter, luciferase luminescence, overnight; inhibition, % at 18.8 µM; hit rate 0.72% among 360,000; AID 624352;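 active means inhibition of the luminescence signal of 40% or more relative to plate controls, in a single-dose primary screen at 18.75 µM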
TROY signal inh = blocks TROY-dependent signaling in reporter cells. AID 1347056. hit rate 0.98% among 360,000. inhibition, % at 10 µM. Q293 LMP1-TROYcd NF-kB luciferase reporter, 4 h;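 active means compounds whose plate-normalised and pattern-corrected inhibition of the luciferase reporter signal at the single screening dose is 50% or more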
aSyn UTR inh = MLPCN primary screen, SNCA 5' untranslated region; alpha-synuclein 5'UTR reporter, inhibitor activity; inhibition, % (tested at 7.5 µM); hit rate 0.82% among 300,000; AID 1813; in the data active means inhibition above about 60%;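 further: H4 neuroglioblastoma cells stably carrying SNCA 5'UTR luciferase fusion; 0% = DMSO wells and 100% = positive control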
Numbers without * were called inactive; · = no result given.

SMILES	C8 TRAIL sens	HSP90 refold inh	TWEAK-Fn14 inh	HIF-2a inh	TROY signal inh	aSyn UTR inh
CC(=O)c1ccc(Nc2nc3ccc(C)cc3n3cnnc23)cc1	-4	1	-31	-15	3	-27
COc1ccc2c(CN3CCN(c4ccccc4F)CC3)cc(=O)oc2c1	4	·	-3	-2	-8	·
CC(C)Oc1ccc(S(=O)(=O)N2CCOCC2)cc1NC(=O)C1COc2ccccc2O1 (stereo not drawn)	17	·	13	6	-14	·
C[C@@H](NC(=O)c1ncn2c1c(=O)[nH]c1ccc(Br)cc12)c1ccccc1	69*	·	1	7	-4	·
CC(C)(C)[C@H]1COC(=O)[C@H](NC(=O)OCC2c3ccccc3-c3ccccc32)C/C=C\C[C@@H](CC(=O)N[C@@H](CO)Cc2ccccc2)C(=O)N1	9	·	-22	10	-3	·
COc1cccc(C(C)(O)c2nc(-c3cccc(F)c3)cs2)c1 (stereo not drawn)	7	·	37	14	25	·
N#C/C(=N\Nc1ccc(S(=O)(=O)N2CCc3ccccc32)cc1)C(N)=S	23	3	58*	32	72*	10
CCCCCn1c(N)c(-c2nc3ccccc3s2)c2c([N+](=O)[O-])nn(CC)c(=O)c21	-1	3	83*	-11	9	32
O=C(NC(=S)NNC(=O)[C@H]1C[C@@H]1c1ccccc1)c1cccc(F)c1	4	2	4	11	-13	67*
Cc1c(C(=O)NCCCN2CCCCC2)oc2ccc3c(c12)C(O)CC1(CCCCC1)O3 (stereo not drawn)	14	-1	5	5	-9	76*
COCCNC(=O)CN(C)S(=O)(=O)c1ccc(Br)cc1	-12	-1	0	21	9	-7
COCc1c(C(C)C)nc(C(C)C)c(/C=C/[C@@H](O)C[C@@H](O)CC(=O)O)c1-c1ccc(F)cc1	·	·	·	·	·	115*
OC[C@@H]1CN(CCN2CCOCC2)C[C@H](n2cnc3c(N4CCCC4)ncnc32)O1	-1	·	-10	1	14	·
CCC(NC(=S)NC1CCCCC1)c1ccc(C(C)C)cc1 (stereo not drawn)	-14	-2	18	2	4	-2
Cc1ccc(Sc2ccc(/C=C3/C(=O)NN(c4ccccc4)C3=O)o2)cc1	0	2	89*	0	-12	-27
CCCCNC(=O)c1nc(-c2ccncc2)oc1-c1ccccc1	5	·	-3	-4	3	·
O=S(=O)(Cc1cc(Cl)nc(-c2ccncc2)n1)c1ccccc1	1	3	-16	17	51*	8
COC(=O)c1nn(-c2nc(-c3ccc(OC)c(OC)c3)cc(C(F)(F)F)n2)cc1[N+](=O)[O-]	-8	0	-34	11	-17	5
O=C1C(C=NCc2ccncc2)=C(O)c2ccccc21	-23	5	21	-14	-2	-4
CN1/C(=C\C(=O)c2cccnc2)Sc2ccccc21	19	3	-9	-284	-74	-94
CC1(C(=O)NS(=O)(=O)C2CC2)CCCN(C(=O)c2ccc(C(F)(F)F)cc2)C1 (stereo not drawn)	1	·	-6	-1	2	·
COc1ccc(C2(O)CCN(CC(=O)Nc3nc(-c4ccccc4)cs3)CC2)cc1	-6	-2	83*	1	46	-54
COc1ccc2nc3cc(Cl)ccc3c(Nc3ccc(O)c(CN4CCN(C)CC4)c3)c2c1	74*	·	-112	-49	-85	·
Cc1ccc(/C=N/Nc2nnc(Cl)c3ccccc23)cc1	86*	-3	-3	-197	-58	-157
CC(C)(C)OC(=O)N1CCN(C(=O)c2[nH]cnc2C(=O)Nc2cccc(Cl)c2)CC1	18	·	7	5	3	·
SMILES	C8 TRAIL sens	HSP90 refold inh	TWEAK-Fn14 inh	HIF-2a inh	TROY signal inh	aSyn UTR inh
COc1ccccc1C(=O)NNC(=S)NC(=O)c1cccs1	-4	-1	3	0	-23	73*
CCC(=O)c1ccc(N2CCN(C(=O)COc3ccc(F)cc3)CC2)c(F)c1	-3	0	81*	-6	·	5
CCCCOc1ccccc1C1CC(=O)NC2=C1C(=O)CCC2 (stereo not drawn)	6	-1	30	16	27	94*
CCN(Cc1ccccc1)c1cc2c(c3c1ccn3C)C1CCC2C1 (stereo not drawn)	7	·	-24	8	-7	·
CC(C)S(=O)(=O)C1=NSC2=NC(=O)/C(=C\c3ccc(-c4ccccc4)o3)C(=N)N21	0	1	12	-5	17	-15
O=C1NN(c2ccccc2)C(=O)/C1=C/c1ccc(-c2ccc(Cl)c(C(=O)O)c2)o1	10	-2	-9	4	4	2
O=C1C=CC(O)C2(CO)OC12 (stereo not drawn)	19	·	40	-21	-27	·
Clc1ccc(C(c2nnnn2C2CCCC2)N2CCN(c3nc4ccccc4s3)CC2)cc1 (stereo not drawn)	-3	-3	74*	-5	59*	12
C/C(Cn1nnc([N+](=O)[O-])n1)=N\NC(=O)c1ccc(O)cc1O	45	-3	14	11	-28	-16
O=C(CSCc1ccccc1)NNC(=S)Nc1cccc(Cl)c1Cl	1	-3	64*	-54	·	21
[O-][n+]1c2c(c3c4non(O)c4ccc31)CCCC2	-18	6	0	-16	51*	-28
O=C(Cc1cc(C(F)(F)F)cc(C(F)(F)F)c1)Nc1c(-c2ccccc2)[nH][nH]c1=O	-11	·	·	-3	·	·
COc1cccc(-c2nc(-c3ccccn3)no2)c1OC	12	-2	-2	-178	-38	-219
COc1ccc(CNC(=O)COc2cc3c(c4oc(=O)cc(C)c24)CCC(C)(C)O3)c(OC)c1	4	·	0	-13	22	·
COc1ccc(C(=O)Nc2nc3ccccc3[nH]2)cc1OC	6	6	13	-212	-29	-147
CC(C)N1CCC2(CC1)N=C(c1ccc3c(c1)OCO3)CC(c1cc(Cl)ccc1O)N2 (stereo not drawn)	36	-4	51*	-128	4	-173
O=C(NCc1ccccn1)[C@@H]1CCCN1C(=O)[C@@H]1CCCN1C(=O)c1cccc2ccccc12	0	·	24	-3	0	·
COc1ccccc1N(Cc1ccccc1)S(=O)(=O)c1cccc(C(=O)Nc2cccc(C)n2)c1	23	5	34	5	10	9
O=C1CC(=O)C(n2cncn2)C(c2ccc(Cl)cc2Cl)C1 (stereo not drawn)	2	3	64*	18	-1	-2
Cc1ccc2nc(-c3ccc(NC(=O)COC(=O)c4ccc(Br)o4)cc3)sc2c1	75*	0	59*	-57	7	·
Cc1ccccc1Cn1ccc(NC(=O)c2nn(C)cc2[N+](=O)[O-])n1	12	4	87*	2	78*	-27
